MazF activator: activators of E. coli MazEF toxin-antitoxin RNase, primary screen, biochemical, fluorescence, uHTS. actives 0.32% (n = 350,000). activation, % at 20 µM. Endoribonuclease toxin MazF (Escherichia coli (strain K12)), P0AE70. AID 504720, 2011. FAM/BHQ RNA-DNA oligo cleavage fluorescence, 5 h; in the data active means activation above about 50%
Target sequence (P0AE70 whole entry, looked up): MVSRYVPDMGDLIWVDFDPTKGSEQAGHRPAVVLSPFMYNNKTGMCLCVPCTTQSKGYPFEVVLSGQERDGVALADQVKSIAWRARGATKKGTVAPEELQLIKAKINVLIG
BoNT A protease: BoNT/A light chain protease inhibitors, primary screen, biochemical, flow cytometry, MLPCN library | Botulinum neurotoxin type A light chain protease (Clostridium botulinum A str. ATCC 3502) | multiplex microsphere protease substrate cleavage | inhibition, % at 10 µM | actives 0.17% (n = 360,000); further: plate controls were buffer without enzyme for full effect and enzyme alone for no effect
BoNT-F LC inh: BoNT/F light chain protease inhibitors, primary screen, biochemical, flow cytometry, MLPCN library; Botulinum neurotoxin type F light chain protease (Clostridium botulinum); Multiplex microsphere protease cleavage assay; inhibition, % at 10 µM; actives 0.22% (n = 360,000); AID 588497, 2011; in the data active means inhibition above about 35%, passing the limit was not always enough; inconclusive means no clear call, values can overlap the other calls; further: plate controls were buffer without enzyme for full effect and enzyme alone for no effect
PriA SSB inh: inhibitors of Klebsiella pneumoniae PriA binding to SSB C-terminal tail, primary screen, biochemical, AlphaScreen; AlphaScreen SSBct-PriA binding, biotinylated peptide; AID 1272365, 2023; actives 0.6% (n = 430,000); PriA–SSB C-terminal tail interaction (Klebsiella pneumoniae); inhibition, % at 33 µM; in the data active means inhibition mostly above about 37%, no sharp cut-off; inactive means mostly below about 20%;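 further: plate controls were negative control peptide for no effect and reference peptide for full effect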
Anthrax LF inh2: Bacillus anthracis LF protease inhibitors, primary screen, biochemical, multiplex microsphere, MLPCN library. Lethal factor (Bacillus anthracis), P15917. multiplex microsphere protease cleavage assay. inhibition, % at 10 µM. actives 0.12% (n = 360,000). AID 588501, 2011; further: plate controls were buffer without enzyme for full effect and enzyme alone for no effect
Bead autofluor: compound fluorescence in toxin protease inhibitor counterscreen | compound autofluorescence counterscreen, microsphere flow cytometry; hits give high values | fluorescence intensity (test concentration not listed) | actives 3.1% (n = 360,000) | AID 624483; in the data active means fluorescence intensity above about 16000; inconclusive means no clear call, values can overlap the other calls
* hit, by the source's call. Only some compounds are listed: those with a hit (about 3.3% of all), similar ones and a draw of the others. Unless noted, no stated cut-off is given here; in the data, active means inhibition above about 30%; inconclusive means no clear call, values can overlap the other calls; inactive means below that.

Results for CC(C)CCNC(=O)CN(CCCN1CCOCC1)C(=O)Cn1nnc(-c2ccc(F)cc2)n1 ?
MazF activator: 5; BoNT A protease: 4; BoNT-F LC inh: 5; PriA SSB inh: -10; Anthrax LF inh2: 1; Bead autofluor: 22173*

Results for O=C(CCCc1ccccc1)NCCCN1CCOCC1 ?
MazF activator: 13; BoNT A protease: 2; BoNT-F LC inh: 4; PriA SSB inh: -7; Anthrax LF inh2: 3; Bead autofluor: 22241*

How did CCOC(=O)c1c(NS(=O)(=O)c2ccccc2)n(CCCOC)c2nc3ccccc3nc12 do in these assays?
MazF activator: -3; BoNT A protease: 6; BoNT-F LC inh: 5; PriA SSB inh: 47*; Anthrax LF inh2: 2; Bead autofluor: 2109

Results for O=C(NCCCN1CCOCC1)C(=O)NCc1cccs1 ?
PriA SSB inh: -6

How did COc1ccc(C(C)(C)C)cc1NC(=O)c1ccoc1C do in these assays?
MazF activator: 2; BoNT A protease: 1; BoNT-F LC inh: -1; PriA SSB inh: -20; Anthrax LF inh2: -9; Bead autofluor: 21536*

How did O=C(Nc1nc(-c2ccccn2)cs1)c1ccc(N2CCOCC2)c([N+](=O)[O-])c1 do in these assays?
PriA SSB inh: 92*

How did N#Cc1cc2c([nH]c1=O)CCN(C(=O)c1ccc(S(=O)(=O)N3CCOCC3)cc1)C2 do in these assays?
PriA SSB inh: -10

Results for CCN1CCCC1CN=Cc1c(O)n(-c2ccccc2)c(=O)c2ccccc12 (centres undefined) ?
MazF activator: -15; BoNT A protease: inconclusive; BoNT-F LC inh: 4; PriA SSB inh: 1; Anthrax LF inh2: 4; Bead autofluor: 27436*

Results for c1ccc2sc(NC3=NCN(Cc4ccc5c(c4)OCO5)CN3)nc2c1 ?
MazF activator: 9; BoNT A protease: -1; BoNT-F LC inh: -5; PriA SSB inh: -9; Anthrax LF inh2: -8; Bead autofluor: 10438

What do the screens show for `CCCOc1ccc(N)cc1N`?
MazF activator: 5; BoNT A protease: -2; BoNT-F LC inh: -160; PriA SSB inh: 52*; Anthrax LF inh2: -44; Bead autofluor: 1176

Results for COc1cc2c3nnc(-c4ccc(F)cc4)c-3cn(Cc3ccccc3)c2cc1OC ?
MazF activator: active; BoNT A protease: 3; BoNT-F LC inh: -4; PriA SSB inh: -3; Anthrax LF inh2: -2; Bead autofluor: 6384

Results for O=C(N/N=C/c1ccccc1Cl)c1cccc(F)c1 ?
MazF activator: -7; BoNT A protease: -3; BoNT-F LC inh: -4; Anthrax LF inh2: -3; Bead autofluor: 16940*

Results for Cc1cc(C)c(S(=O)(=O)NCC(c2ccsc2)N2CCc3ccccc3C2)c(C)c1 (centres undefined) ?
PriA SSB inh: -3

How did COc1ccc(C=NNC(=O)c2ccc(NC(=O)C3CCCCC3)cc2)cc1O do in these assays?
PriA SSB inh: 1

How did COc1cc(C(=O)Nc2cc(C)nn2C)cc(OC)c1OC do in these assays?
PriA SSB inh: 17

How did C[C@H](NC(=O)Cc1cc(-c2ccccc2)on1)c1ccccc1 do in these assays?
PriA SSB inh: -14

What do the screens show for `CC1(C)CC(=O)C(C(c2cccnc2)C2C(=O)CC(C)(C)CC2=O)C(=O)C1`?
MazF activator: -11; BoNT A protease: 2; BoNT-F LC inh: 6; PriA SSB inh: -7; Anthrax LF inh2: 1; Bead autofluor: 22323*

Results for O=C(CCn1cnc2c(cnn2-c2ccccc2)c1=O)Nc1ccc2c(c1)OCO2 ?
PriA SSB inh: 1

How did Cc1ccc(S(=O)(=O)Nc2ccc3nc(-c4cccn4C)[nH]c3c2)cc1 do in these assays?
MazF activator: 6; BoNT A protease: -1; BoNT-F LC inh: -31; PriA SSB inh: 88*; Anthrax LF inh2: -4; Bead autofluor: 2801

Results for Cc1ccc2oc3nc(C)c(C(=O)Nc4cccc(C(F)(F)F)c4)cc3c(=O)c2c1 ?
MazF activator: 10; BoNT A protease: inconclusive; BoNT-F LC inh: 2; PriA SSB inh: -12; Anthrax LF inh2: -3; Bead autofluor: 22965*

How did CCCn1c(S(=O)(=O)O)nc2ccccc21 do in these assays?
MazF activator: 7; BoNT A protease: 1; BoNT-F LC inh: -10; PriA SSB inh: 1; Anthrax LF inh2: 1; Bead autofluor: 4035

How did O=C(Nc1nnc(-c2ccc3c(c2)OCCO3)o1)c1cccc(NS(=O)(=O)c2ccc(F)cc2)c1 do in these assays?
PriA SSB inh: 32*

Results for C/C=C/c1ccc(OC[C@@H](O)CN2CCN(c3cccc(C(F)(F)F)c3)CC2)c(OC)c1 ?
PriA SSB inh: 11

Results for Cc1ccc(-c2csc3ncnc(SCC(=O)c4ccc5c(c4)OCCO5)c23)cc1 ?
MazF activator: -7; BoNT A protease: inconclusive; BoNT-F LC inh: 16; PriA SSB inh: 0; Anthrax LF inh2: 1; Bead autofluor: 19619*

How did O=C(CCC(=O)N1CCN(S(=O)(=O)c2ccccc2)CC1)c1cccs1 do in these assays?
MazF activator: 9; BoNT A protease: inconclusive; BoNT-F LC inh: 4; PriA SSB inh: -35; Anthrax LF inh2: -1; Bead autofluor: 20748*

What do the screens show for `Cc1ccn(-c2ccc(Nc3ccc(NC(=O)c4c(F)cccc4F)cc3)nn2)n1`?
PriA SSB inh: -11

What do the screens show for `Cn1nnn(-c2ccc(NC(=O)C(C)(C)C)cc2)c1=O`?
PriA SSB inh: -11

How did NNc1nc2ccccc2[nH]c1=O do in these assays?
PriA SSB inh: 38*

What do the screens show for `COc1ccc(NC(=O)Cn2nc(-c3ccc(Cl)cc3)c3sc(C)nc3c2=O)c(OC)c1`?
PriA SSB inh: 6

What do the screens show for `COc1cc(C2NC(=O)NC(C)=C2C(=O)NCc2ccccc2)c(Cl)cc1O` (centres undefined)?
MazF activator: 0; BoNT A protease: 0; BoNT-F LC inh: -7; PriA SSB inh: 6; Anthrax LF inh2: 0; Bead autofluor: 9571

Results for Cc1cc(NC(=O)NC2(C(F)(F)F)Oc3ccc(Cl)cc3O2)no1 (centres undefined) ?
MazF activator: -1; BoNT A protease: -1; BoNT-F LC inh: 0; PriA SSB inh: -16; Anthrax LF inh2: -3; Bead autofluor: 16576*

Bioassay records as filed in PubChem.
